Peg3 prom inh – Peg3 promoter-driven luciferase inhibitors, primary screen, cell-based, HeLa, luciferase luminescence; HeLa PEG-Prom luciferase reporter, overnight; 1.7% of 360,000 active; inhibition, % at 20 µM;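 active = inhibition of at least 50% at 20 µM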
KKLEB cytotox – cytotoxicity in KKLEB CF airway cells, primary screen, cytotoxicity control for CF NF-kB inhibitor project, cell-based, uHTS, fluorescence assay plates. KKLEB CF airway cells viability, ATPlite luminescence, overnight; active compounds read low; cells stimulated with P. aeruginosa culture filtrate. activity change (cytotoxicity), % at 5 µM. 0.36% of 360,000 active;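 active = corrected activity change at or below -50% at 5 µM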
TWEAK Fn14 block – inhibitors of TWEAK-Fn14 signaling, primary screen, luciferase reporter cells, uHTS; 2% of 360,000 active; TWEAK-stimulated Fn14 reporter cells, luciferase luminescence, 8 h; AID 1159606, 2016; inhibition, % at 10 µM; in the data active = inhibition above about 50%
CF NFkB inh – inhibitors of PAF-induced NF-kB signaling, primary screen, cell-based, GFP fluorescence, uHTS. KKLEB NF-kB-GFP reporter, GFP fluorescence overnight. inhibition, % at 5 µM. 0.86% of 360,000 active. AID 588850, 2011;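 active = at least 50% inhibition at 5 µM, scaled per plate between neutral and stimulator controls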;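 note: PAF is a Pseudomonas aeruginosa culture filtrate used as stimulus; plate controls were PAF-stimulated DMSO wells for no effect and unstimulated DMSO wells for full effect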
TROY NFkB inh – inhibitors of TROY-driven NF-kB signaling, primary screen, Q293 LMP1-TROYcd cells, NF-kB luciferase, uHTS; 0.98% of 360,000 active; Q293 LMP1-TROYcd NF-kB luciferase reporter, 4 h; AID 1347056, 2019; inhibition, % at 10 µM;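 active = compounds whose plate-normalised and pattern-corrected inhibition of the luciferase reporter signal at the single screening dose is 50% or more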
HIF-2a inh – HIF-2a reporter inhibitors, primary screen, luminescence, 786-0 RCC cells; 0.72% of 360,000 active; AID 624352, 2012; inhibition, % at 18.8 µM; 786-0 RCC cells HIF-2a reporter, luciferase luminescence, overnight;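 active = inhibition of the luminescence signal of 40% or more relative to plate controls, in a single-dose primary screen at 18.75 µM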
* = called active by the depositor; . = no result given. A selection: hits, their analogues and other compounds. The true share with any hit is near 3.9%.

SMILES	Peg3 prom inh	KKLEB cytotox	TWEAK Fn14 block	CF NFkB inh	TROY NFkB inh	HIF-2a inh
Cc1cc2c(cc1S(=O)(=O)NCc1ccccc1Cl)OCCN2C	19	2	9	-9	-8	6
CC(=O)c1ccc(-c2c(CCO)sc3ccccc23)cc1	.	.	4	.	-36	-95
Cc1cc(C)cc(Nc2ncc3c(n2)CC(c2ccco2)CC3=O)c1 (configuration not stated)	-6	-1	-5	-9	-16	-38
Cc1nc2c(c(C)nn2-c2ccccc2)c(C)c1CCC(=O)Nc1ccc(CN2CCCC2)cc1	55*	-5	-31	32	2	23
CCOC(=O)c1c(-n2cccc2)sc2c1CCCC2=O	51*	5	0	0	11	23
CC1CCCCC1NC(=O)COC(=O)c1c2c(nc3ccccc13)/C(=C/c1ccco1)CC2 (configuration not stated)	-19	0	50*	-10	0	-4
O=C(COc1ccc2c(c1)OCO2)Nc1nccs1	-47	-5	66*	2	35	-35
CCCCNC(=NCc1cccc(C(F)(F)F)c1)Nc1ccccc1	76*	-8	-7	11	-8	-4
O=c1oc2ccccc2cc1-c1ccc(O)cc1	-223	-12	-70	4	-98	-197
CCC(C)NCCCOc1ccc(Cl)cc1C(C)(C)C (configuration not stated)	-3	-2	10	5	-26	9
COc1ccc2nc(NC(=O)c3ccc(NC(=O)C4CCCO4)cc3)sc2c1 (configuration not stated)	-76	20	8	-20	9	-196
Oc1ccccc1-c1n[nH]c(-c2ccccc2O)n1	-186	0	77*	18	-2	-179
O=C(Cc1ccc(Cl)cc1)Nc1ccc(-c2nnc(-c3ccco3)o2)cc1	1	-6	-2	-14	-17	-39
Cc1cccc(OCC(O)CN2CCNCC2)c1 (configuration not stated)	8	-10	1	1	7	14
COc1cccc(CN2CC(C(=O)N(C)Cc3[nH]c4ccccc4c3C)CCC2=O)c1 (configuration not stated)	10	1	9	-2	-9	27
COc1ccc(NC(=O)COC(=O)c2ccc(OCc3ccccc3Cl)c(OC)c2)c(OC)c1	-8	-75*	-59	61*	-24	-51
Cc1ccc(C2NC(=O)NC3=C2CCc2ccccc23)cc1 (configuration not stated)	-47	7	79*	-21	69*	-58
COc1ccc(C(=O)NC(=C(Cl)Cl)S(=O)(=O)c2ccc(C)cc2)cc1	14	-5	45	-16	-6	-10
O=C1/C(=C/N(C(=O)c2ccco2)c2ccc(Cl)cc2)Sc2ccccc21	-149	-9	83*	-20	60*	-33
Cc1c(C(=O)Nc2ccc3c(c2)OCCO3)sc2nc(-c3ccccc3)cn12	6	2	85*	-21	67*	-128
COc1ccccc1N(C)S(=O)(=O)c1ccc(C(=O)OCC(=O)NCCC2=CCCCC2)cc1	8	1	54*	15	31	26
CN(Cc1nc(CCc2ccccc2)no1)Cc1cccs1	-78	2	-12	-2	-20	-123
O=S1(=O)CCOC[C@H](Cc2ccccc2)N1Cc1cccc(C(F)(F)F)c1	18	-3	-1	-4	12	19
O=C(Nc1ccsc1C(=O)O)c1cccc(Oc2ccccc2)c1	-181	-6	53*	-14	53*	-98
COc1ccc(S(=O)(=O)N2CCC(Cc3ccccc3)CC2)cc1NC(C)=O	18	5	6	11	-5	-1
CCOC(=O)c1c(-c2ccccc2)oc2ccc(O)c(CN3CCN(C)CC3)c12	54*	-4	8	-6	22	-2
CCOc1ccc2nc(NC(=O)c3ccc(OCC4CCCO4)cc3)sc2c1 (configuration not stated)	-97	3	62*	-6	49	-272
NC(=O)COc1ccccc1C1=NO[C@@](CC(=O)O)(C(=O)Nc2ccc3c(c2)OCCO3)C1	-4	-3	-1	-6	7	9
